This excerpt belongs to a sample that is enriched for hits.
CapD inh: blocks the Bacillus anthracis CapD enzyme; purified CapD enzyme, fluorescence intensity read-out; hits give low values; z-score (no concentration beside the values); 0.23% of 140,000 active; in the data active means z-score mostly below about -2.9, no sharp cut-off; inactive means mostly above about -1.9
The depositor's hits bear a star.

SMILES	CapD inh
O=C1NC(=S)N(c2ccccc2)C(=O)/C1=C\c1ccoc1	-5.73*
CC1=C(CC(=O)N2CCCN(C(=O)OC(C)(C)C)CC2)c2cc(F)ccc2/C1=C\c1ccc(S(C)=O)cc1 (stereo unspecified)	-0.45
C=CCSc1ncc2c(=S)[nH]c(=S)[nH]c2n1	-4.64*
CC1(C)Cc2c(c(=S)nc(-c3ccccc3)n2CCO)CO1	-5.06*
Cc1cc(/C=C2\C(=O)NC(=S)N(c3ccc(Cl)cc3)C2=O)c(C)n1-c1cc(C(=O)O)cc(C(=O)O)c1	-6.24*
COc1ccc(NC(=O)c2sc(=S)n3c2[nH]c(=O)c2ccccc23)cc1	-2.34
COc1cccc(NS(=O)(=O)c2ccc3[nH]cc(C(=O)NCc4ccccc4)c(=O)c3c2)c1	-0.275
CCN1CCN(C(c2cccs2)C(C)NC(=O)Cc2cccs2)CC1 (stereo unspecified)	0.175
COc1cc(C2C(C(=O)Nc3ccccn3)=C(C)Nc3nnnn32)ccc1OCc1ccccc1 (stereo unspecified)	1.42
CCc1ccc(-n2c(=S)sc3c(=O)[nH]c(SCC4OCCO4)nc32)cc1	-1.52
Cc1ccc(NC(=O)c2sc(=S)n3c2[nH]c(=O)c2ccccc23)c(C)c1	-1.34
COC(=O)C1=C(C(=O)OC)SC(=C2C(=S)C(C)(C)N(C(=O)CCC3CCCCC3)c3ccccc32)S1	0.34
C=CCNC(=O)c1ccc2c(=O)n(Cc3ccco3)c(=S)[nH]c2c1	0.375
CSc1ccccc1-c1nnc(SCc2ccc(Cl)c(Cl)c2)o1	2.76
O=C(Cn1ncc2ccccc21)Nc1ccc(Cl)cn1	-0.08
Cc1cc(C)nc(OC(Cc2ccnc3ccccc23)c2ccc(C(F)(F)F)cc2)n1 (stereo unspecified)	-0.145
COC(=O)c1ccc(Br)o1	0.405
COc1cc(/C=N/NC(=O)c2ccc([N+](=O)[O-])o2)ccc1OC(=O)OC(C)(C)C	-0.255
O=C1CCCc2cc(S(=O)(=O)N3CCCC3C(=O)N3CCc4ccccc43)ccc2N1 (stereo unspecified)	1.73
COc1ccc(-n2c(=O)cc(N3CCCC3)[nH]c2=O)cc1	-1.39
CCN(CC)Cc1c(O)ccc2c(=O)c(-c3ccc(OC)c(OC)c3)c(C(F)(F)F)oc12	-0.02
O=C(c1ccc(F)cc1)c1cc2ccc(O)cc2oc1=O	-6.37*
CC(C)CCn1c(SCc2ccccc2F)nc2nccnc2c1=O	-0.065
O=C1NC(=S)N(c2ccc(Br)cc2)C(=O)/C1=C/c1cccn1-c1ccccc1	-0.31
COC(=O)c1ccc([C@@H]2Nc3c(C)cccc3[C@@H]3C=CC[C@@H]32)cc1	0.475
SMILES	CapD inh
O=C1NC(=O)/C(=C\C=C\c2ccccc2)S1	0.62
Fc1ccc(C(c2nnc(-c3ccccc3)o2)N2CCN(Cc3ccccc3)CC2)cc1 (stereo unspecified)	-0.125
CC1(C)Cc2c(c(=O)n(-c3ccccc3)c3ncnc(N)c23)CO1	-1.29
O=C1CN(/N=C/c2ccc([N+](=O)[O-])o2)C(=O)N1	-0.945
Cc1cccc(N2CCN(C(=O)c3ccc4c(=O)[nH]c5c(C(=O)NC(C)C)sc(=S)n5c4c3)CC2)c1C	-3.87*
COc1cc(S(=O)(=O)N(C)C2CCCCC2)c(OC)cc1Cl	0.03
CC1(C)Cc2ccccc2-c2nc(-c3ccccc3)n(CCO)c(=O)c21	7.32
CNc1ccccc1C(N)=O	74.7
O=C(Cn1c(SCc2ccc(F)cc2)nc2cccnc21)N1CCCC1	42
CCn1cnc2sc(C(=O)N3CCC(C)CC3)c(C)c2c1=O	0.16
COc1ccc(N(C(C)=O)S(=O)(=O)c2ccc(C)cc2)cc1	-3.44
O=C1/C(=C/c2cccs2)Cc2ccccc21	-1.29
CCOC(=O)C1=C(C)NC2=C(C(=O)C(C(=O)OCC)C(c3ccccc3OC)C2)C1c1ccc(Br)cc1 (stereo unspecified)	0.84
Cc1ccc(NC(=O)CC2CCC2)cc1C	0.88
N#CC1=C(SCC(=O)Nc2ccccc2)NC(=O)CC1c1cccs1 (stereo unspecified)	0.23
O=C(Nc1c2c(nn1-c1ccc(Cl)cc1)CSC2)c1ccc(S(=O)(=O)N2CCOCC2)cc1	-0.49
S=c1[nH]c(=S)c2cnc(N3CCOCC3)nc2[nH]1	0.375
O=C(O)c1ccc(-n2c(-c3ccccc3)cc3c2CCCC3)cc1	-0.13
O=C(OCc1cccc(OCc2ccccc2)c1)N1CCN(c2cccc3[nH]ccc23)CC1	0.695
O=C(NC1CCCCCCC1)c1ccc(NC2=NC3CS(=O)(=O)CC3S2)cc1 (stereo unspecified)	0.34
NC(CO)C(=O)NNCc1ccc(O)c(O)c1O (stereo unspecified)	0.07
COc1ccccc1N(C(C)=O)S(=O)(=O)c1ccc(Cl)cc1	-4.7*
COc1ccc2oc(/C=C/N(C)C)c(C(=O)c3ccc(Br)cc3)c2c1	-3.27*
O=S(=O)(c1ccc(Cl)s1)N1CCC(O)(Cc2ccccc2)CC1	-0.655
CCCC(CCC)C(=O)Nc1ccccc1	0.705
SMILES	CapD inh
CC(C(=O)Nc1ccccc1)C(=O)Nc1ccccc1	-0.065
N#C/C(=C\c1ccco1)C(=O)C1CC1	-4.28*
COC(=O)c1ccc2c(c1)NC(=O)c1ccccc1S2	-0.025
CCCN1C(=O)/C(=C2\SC(=S)N(NC(=O)c3ccc(C)cc3)C2=O)c2ccccc21	0.085
O=C(c1ccc2c(c1)OCO2)c1cc2ccc(O)cc2oc1=O	-3.87
Cc1cc(N2CCc3ccccc32)n2ncnc2n1	-4.67*
O=C(Nc1ccccc1)C(C(F)(F)F)C(F)(F)F	-3.58*
